Read-out in assay [1]: Interleukin-1 alpha (IL1a), IL1A (gene 3552)
The assay is described as follows: BSK_KF3CT_IL1a: BioMAP Diversity Plus: KF3CT Assay for Interleukin-1 alpha (IL1a) Biomarker Activity (AID 2283070). The settings on record: primary human keratinocytes with fibroblasts; actives raise or lower the signal. In short, it runs like this:
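Readout is IL-1a level by ELISA, compared bidirectionally with DMSO as baseline. Cells: human keratinocytes co-cultured with foreskin fibroblasts, harvested 24 h post-dose.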

Read-out in assay [2]: TIMP metallopeptidase inhibitor 2 (TIMP2), TIMP2 (gene 7077)
The assay is described as follows: BSK_KF3CT_TIMP2: BioMAP Diversity Plus: KF3CT Assay for TIMP metallopeptidase inhibitor 2 (TIMP2) Biomarker Activity (AID 2283071). Conditions: primary human keratinocytes with fibroblasts; actives raise or lower the signal. In short, it runs like this:
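Measurements come from ELISA detection of TIMP-2 at 24 hours in a dosed human keratinocyte and foreskin fibroblast co-culture. DMSO serves as negative control and baseline.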

Read-out in assay [3]: Transforming growth factor beta 1 (TGFb1), TGFB1 (gene 7040)
The assay is described as follows: BSK_KF3CT_TGFb1: BioMAP Diversity Plus: KF3CT Assay for Transforming growth factor beta 1 (TGFb1) Biomarker Activity (AID 2283072). The settings on record: primary human keratinocytes with fibroblasts; actives raise or lower the signal. In short, it runs like this: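 TGF-b1 ELISA on a 24 h dosed co-culture of human keratinocytes and foreskin fibroblasts; cytotoxicity tracked in parallel cultures by SRB staining.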

Read-out in assay [4]: C-C motif chemokine 2 (Homo sapiens) (UniProt P13500)
Nature of the assay: BSK_KF3CT_MCP1: BioMAP Diversity Plus: KF3CT Assay for Monocyte Chemoattractant Protein 1 (MCP1/CCL2) Biomarker Activity (AID 2283073). Conditions: primary human keratinocytes with fibroblasts; actives raise or lower the signal. In short, it runs like this: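 Keratinocytes and foreskin fibroblasts were co-cultured, dosed with chemical, and sampled 24 h later. MCP-1 was quantified by ELISA, and the endpoint was analyzed with bidirectional fitting using DMSO as negative control.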

Read-out in assay [5]: Matrix Metallopeptidase 9 (MMP9), MMP9 (gene 4318)
Nature of the assay: BSK_KF3CT_MMP9: BioMAP Diversity Plus: KF3CT Assay for Matrix Metallopeptidase 9 (MMP9) Biomarker Activity (AID 2283074).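 On AC50: MMP9 protein level quantified by ELISA in the co-culture.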 Conditions: primary human keratinocytes with fibroblasts; actives raise or lower the signal. In short, it runs like this:
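Values come from bidirectional fitting relative to DMSO of MMP-9 levels, which were measured by ELISA. Measurements were taken 24 h after chemical dosing of a keratinocyte and foreskin fibroblast co-culture.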

Read-out in assay [6]: urokinase plasminogen activator (uPA), PLAU (gene 5328)
The assay is described as follows: BSK_KF3CT_uPA: BioMAP Diversity Plus: KF3CT Assay for urokinase plasminogen activator (uPA) Biomarker Activity (AID 2283075). The settings on record: primary human keratinocytes with fibroblasts; actives raise or lower the signal. In short, it runs like this: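 Values derive from bidirectional fitting against DMSO controls. Keratinocyte/foreskin fibroblast co-cultures received chemical; 24 h later uPA was detected by ELISA, with SRB total-protein staining in parallel wells for overt cytotoxicity.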

Read-out in assay [7]: CD40, CD40 (gene 958)
Nature of the assay: BSK_LPS_CD40: BioMAP Diversity Plus: LPS Assay for CD40 Biomarker Activity (AID 2283076). The settings on record: primary human HUVEC with PBMC; actives raise or lower the signal. In short, it runs like this: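 CD40 signal, measured by ELISA, is fitted in both directions relative to DMSO vehicle. The system is an LPS-driven human vascular primary co-culture of endothelial cells and PBMC, sampled 24 h after compound addition.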

Read-out in assay [8]: E-selectin (Homo sapiens) (UniProt P16581)
The assay is described as follows: BSK_LPS_Eselectin: BioMAP Diversity Plus: LPS Assay for Eselectin Biomarker Activity (AID 2283077). The settings on record: primary human HUVEC with PBMC; actives raise or lower the signal. The procedure, abridged:
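Signal of E-selectin, detected by ELISA, served as the endpoint; cells were umbilical vein endothelium with PBMC, read 24 h after treatment. DMSO defined baseline, and both increases and decreases were fitted.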

Read-out in assay [9]: Interleukin-8 (IL8), CXCL8 (gene 3576)
The assay is described as follows: BSK_LPS_IL8: BioMAP Diversity Plus: LPS Assay for Interleukin-8 (IL8) Biomarker Activity (AID 2283078). Conditions: primary human HUVEC with PBMC; actives raise or lower the signal. In short, it runs like this:
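Endothelial cells and PBMC from human donors are co-cultured, treated with chemicals and LPS, then assayed for IL-8 by ELISA after 24 h. Parallel SRB staining (0.1% SRB after 10% TCA fixation, 560 nm) flags cytotoxicity.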

Assay [10] can be described thus: BSK_LPS_SRB: Viability Assessment in the BioMAP Diversity Plus: LPS Assay (AID 2283079).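 Further: total protein by sulforhodamine B absorbance as a cytotoxicity measure; measured one day after compound addition; fitted in both directions against DMSO so loss or gain of signal counts.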 Conditions: primary human HUVEC with PBMC. The procedure, abridged:
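Overt cytotoxicity was gauged by sulforhodamine B total-protein staining in a primary human vascular endothelial and mononuclear cell co-culture 24 h post-dosing. Activity was fitted in both directions relative to DMSO.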

Read-out in assay [11]: Interleukin-1 alpha (IL1a), IL1A (gene 3552)
Nature of the assay: BSK_LPS_IL1a: BioMAP Diversity Plus: LPS Assay for Interleukin-1 alpha (IL1a) Biomarker Activity (AID 2283080). The settings on record: primary human HUVEC with PBMC; actives raise or lower the signal. The procedure, abridged:
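Measured: IL-1 alpha via ELISA at 24 h in LPS-activated human umbilical vein endothelium–PBMC co-culture. Baseline: DMSO, bidirectional fitting.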

Read-out in assay [12]: Monocyte Chemoattractant Protein-1 (MCP1), CCL2 (gene 6347)
Nature of the assay: BSK_LPS_MCP1: BioMAP Diversity Plus: LPS Assay for Monocyte Chemoattractant Protein-1 (MCP1) Biomarker Activity (AID 2283081).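 On AC50: secreted MCP-1 protein quantified by ELISA in culture supernatant.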 Conditions: primary human HUVEC with PBMC; actives raise or lower the signal. In short, it runs like this: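 LPS-stimulated HUVEC/PBMC co-culture; chemical, 24 h; MCP-1 by ELISA; bidirectional fit vs DMSO; cytotoxicity via SRB (0.1% stain, 10% TCA fix, 560 nm) in parallel wells.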

A short description of assay [13]: BSK_LPS_PGE2: BioMAP Diversity Plus: LPS Assay for Prostaglandin E2 (PGE2) Biomarker Activity (AID 2283082). Conditions: primary human HUVEC with PBMC; actives raise or lower the signal. The procedure, abridged: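 Primary human endothelial cells and blood mononuclear cells, co-cultured with LPS, receive test chemical; PGE2 ELISA follows at 24 h, with SRB-stained parallel cultures flagging cytotoxicity.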

Read-out in assay [14]: Tissue Factor, F3 (gene 2152)
Nature of the assay: BSK_LPS_TissueFactor: BioMAP Diversity Plus: LPS Assay for Tissue Factor Biomarker Activity (AID 2283084). The settings on record: primary human HUVEC with PBMC; actives raise or lower the signal. The procedure, abridged: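 In this co-culture system of umbilical vein endothelium with PBMC, stimulated with LPS, cell-surface CD142 is detected by ELISA at 24 h. Endpoint values derive from bidirectional fitting, DMSO serving as baseline.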

Read-out in assay [15]: Vascular cell adhesion molecule 1 (VCAM1), VCAM1 (gene 7412)
Nature of the assay: BSK_LPS_VCAM1: BioMAP Diversity Plus: LPS Assay for Vascular cell adhesion molecule 1 (VCAM1) Biomarker Activity (AID 2283086). Conditions: primary human HUVEC with PBMC; actives raise or lower the signal. In short, it runs like this:
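Measured by ELISA: VCAM-1 in LPS-activated HUVEC/PBMC co-cultures 24 h after treatment. Values reflect bidirectional fitting with DMSO as baseline.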

Read-out in a further assay: CD38, CD38 (gene 952)
The assay is described as follows: BSK_SAg_CD38: BioMAP Diversity Plus: SAg Assay for CD38 Biomarker Activity (AID 2283087). The settings on record: primary human HUVEC with PBMC; actives raise or lower the signal. The procedure, abridged:
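Measures CD38 on a human endothelial/PBMC co-culture driven by SEB and TSST-1, 24 h after compound exposure, using ELISA with fluorescence detection; DMSO defines baseline for bidirectional curve fitting.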

Read-out in assay [16]: CD40, CD40 (gene 958)
Nature of the assay: BSK_SAg_CD40: BioMAP Diversity Plus: SAg Assay for CD40 Biomarker Activity (AID 2283088). The settings on record: primary human HUVEC with PBMC; actives raise or lower the signal. In short, it runs like this: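 Fluorescence ELISA read-out of CD40 from umbilical vein endothelium plus peripheral blood mononuclear cells, sampled 24 h after dosing. Values come from bidirectional curve fitting with DMSO as baseline.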

Read-out in another assay: CD69, CD69 (gene 969)
The assay is described as follows: BSK_SAg_CD69: BioMAP Diversity Plus: SAg Assay for CD69 Biomarker Activity (AID 2283089).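 On AC50: cell surface CD69 protein quantified by ELISA with fluorescence detection.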 The settings on record: primary human HUVEC with PBMC; actives raise or lower the signal. The procedure, abridged: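 HUVEC co-cultured with PBMC were dosed with chemical, and CD69 was measured by ELISA with fluorescence read-out 24 h later. Bidirectional curve fitting used DMSO as negative control and activity baseline.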

Read-out in assay [17]: Tumor necrosis factor (Homo sapiens) (UniProt P01375)
Nature of the assay: BSK_LPS_TNFa: BioMAP Diversity Plus: LPS Assay for Tumour Necrosis Factor alpha (TNFa) Biomarker Activity (AID 2283085). Conditions: primary human HUVEC with PBMC; actives raise or lower the signal. The procedure, abridged:
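ELISA-based TNFa endpoint in a human endothelial–PBMC co-culture sampled 24 h post-exposure. Curves were fitted in both directions using DMSO as baseline of activity.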

Read-out in assay [18]: Macrophage colony-stimulating factor (MCSF), CSF1 (gene 1435)
The assay is described as follows: BSK_LPS_MCSF: BioMAP Diversity Plus: LPS Assay for Macrophage colony-stimulating factor (MCSF) Biomarker Activity (AID 2283083). The settings on record: primary human HUVEC with PBMC; actives raise or lower the signal. In short, it runs like this: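 Compound is added to a human vascular primary co-culture of umbilical vein endothelium and blood mononuclear cells. After 24 h, M-CSF is quantified by ELISA. Signal changes are fitted in both directions against DMSO.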

The term AC50 denotes the concentration at which the activity in the assay is half-maximal.

Some compounds were tested as several samples or in several runs, with calls that do not always agree. Active and inactive are the calls of the source. How the source made its calls: active means hit-call score of the fitted dose curve at least 0.9, where 1 is the maximum; inactive means score below 0.9.

Sequence of E-selectin (Homo sapiens) (P16581 whole entry, looked up): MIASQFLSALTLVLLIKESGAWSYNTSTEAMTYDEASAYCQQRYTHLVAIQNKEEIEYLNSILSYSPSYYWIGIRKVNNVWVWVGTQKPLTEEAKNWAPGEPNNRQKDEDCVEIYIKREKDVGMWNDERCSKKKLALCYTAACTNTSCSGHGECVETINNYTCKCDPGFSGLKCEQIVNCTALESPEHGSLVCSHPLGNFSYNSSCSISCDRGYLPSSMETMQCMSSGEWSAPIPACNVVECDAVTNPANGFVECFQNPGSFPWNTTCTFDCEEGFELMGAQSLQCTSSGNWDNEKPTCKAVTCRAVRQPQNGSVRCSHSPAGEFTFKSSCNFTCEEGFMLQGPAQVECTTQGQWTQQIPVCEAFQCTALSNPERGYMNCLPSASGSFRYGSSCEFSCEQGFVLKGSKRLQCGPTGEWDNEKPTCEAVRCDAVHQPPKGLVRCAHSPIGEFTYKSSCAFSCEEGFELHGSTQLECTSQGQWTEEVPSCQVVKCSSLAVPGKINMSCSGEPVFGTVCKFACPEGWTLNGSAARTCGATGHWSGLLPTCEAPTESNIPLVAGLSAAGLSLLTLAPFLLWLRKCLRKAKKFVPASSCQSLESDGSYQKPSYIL
Sequence of Tumor necrosis factor (Homo sapiens) (P01375 whole entry, looked up): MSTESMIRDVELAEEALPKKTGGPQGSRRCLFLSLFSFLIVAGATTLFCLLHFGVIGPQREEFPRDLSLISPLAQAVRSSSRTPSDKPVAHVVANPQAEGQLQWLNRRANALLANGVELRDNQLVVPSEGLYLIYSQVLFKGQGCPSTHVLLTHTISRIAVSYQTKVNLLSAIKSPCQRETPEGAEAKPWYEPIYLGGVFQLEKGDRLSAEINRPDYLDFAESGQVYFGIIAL

Take `Nc1cc2c3c(c1)C(c1ccccc1)=N[C@@H](NC(=O)c1cccnc1)C(=O)N3CC2`: the outcome in assay [1], in assay [2], in [3], in assay [4], in [5] and in assay [6] was inactive. In addition, the outcome with CD40, CD40 (gene 958) [7] was “inactive”; in assay [8] it was “inactive”; in [9] it was “inactive”; in [10], “inactive”; in [11], “inactive”; in assay [12], “inactive”. Besides, the outcome is “inactive” in [13]; “inactive” in assay [14]; “inactive” in [15]; “inactive” with CD38, CD38 (gene 952). Besides, the AC50 with CD40, CD40 (gene 958) [16] was 3.97 µM (active); with CD69, CD69 (gene 969) it was 0.837 µM (active).
On to `CC(C)(C)c1ccccc1OP(=O)(Oc1ccccc1)Oc1ccccc1`, for which the AC50 in [1] was 20 µM (active); in assay [2], 20 µM (active); in assay [5] it was 8.49 µM (active); in the assay with CD40, CD40 (gene 958) [7] it was 25.3 µM (active); in [8], 20 µM (active); in assay [9], 20 µM (active). The AC50 was 20 µM (active) in [10]; 27.3 µM (active) in assay [11]; 20 µM (active) in assay [12]; 20 µM (active) in assay [15]; 30.7 µM (active) with CD38, CD38 (gene 952); 28.3 µM (active) with CD40, CD40 (gene 958) [16]. For the same molecule, the AC50 in the assay with CD69, CD69 (gene 969) was 27.5 µM (active). Further, the outcome in assay [3], in [4], in [6], in assay [13], in [14] and in assay [17] was inactive.
As to `O=S1(=O)OCC2C(CO1)C1(Cl)C(Cl)=C(Cl)C2(Cl)C1(Cl)Cl` (centres undefined), the outcome is “inactive” in assay [1]; “inactive” in [2]; “inactive” in assay [4]; “inactive” in assay [5]; “inactive” in assay [6]; “inactive” in the assay with CD40, CD40 (gene 958) [7]. Further, the outcome in assay [9], in [10], in assay [11], in assay [13], in assay [18] and in [14] was inactive. Moreover, the outcome in assay [15] is “inactive”; in the assay with CD38, CD38 (gene 952), “inactive”; with CD40, CD40 (gene 958) [16], “inactive”; in the assay with CD69, CD69 (gene 969), “inactive”. Besides, the AC50 in assay [3] is 35.6 µM (active); in assay [12], 10.5 µM (active).
For the molecule `CC(O)C(F)(F)C(F)(F)F` (centres undefined), the outcome is “inactive” in assay [1]; “inactive” in [2]; “inactive” in [4]; “inactive” in assay [5]; “inactive” in [6]; “inactive” with CD40, CD40 (gene 958) [7]. The result in assay [8], in assay [9], in [10], in [11], in [12] and in [13] was inactive. Also, the outcome in assay [18] was “inactive”; in assay [14], “inactive”; in assay [15] it was “inactive”; with CD38, CD38 (gene 952), “inactive”; with CD40, CD40 (gene 958) [16] it was “inactive”; with CD69, CD69 (gene 969), “inactive”. In addition, the AC50 in assay [14] is 5.95 µM (active).

(Values after PubChem BioAssay (EPA / NIEHS).)
